Experimental data published in PubChem BioAssay (EPA / NIEHS).
Active and inactive are the calls of the source. Rule for the calls: active = hit-call score of the fitted dose curve at least 0.9, where 1 is the maximum; inactive = score below 0.9.

assay: BSK_KF3CT_SRB: Viability Assessment in the BioMAP Diversity Plus: KF3CT Assay (AID 2283069); conditions: primary human keratinocytes with fibroblasts;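 note: total protein by sulforhodamine B staining as a cytotoxicity measure; fitted for both signal gain and loss against DMSO baseline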
Method in brief: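 Human keratinocyte and foreskin fibroblast co-culture exposed to chemical for 24 h. Total protein measured in parallel cultures by 0.1% sulforhodamine B staining after 10% TCA fixation, read at 560 nm; bidirectional fit relative to DMSO.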

| Compound | outcome |
| --- | --- |
| C[Si](C)(C)C(F)(F)C(F)(F)C(F)(F)F | inactive |
| O=C(NO)C1(NS(=O)(=O)c2ccc(Oc3ccc(F)cc3)cc2)CCOCC1 | inactive |
| O=C1CN(N=Cc2ccc([N+](=O)[O-])o2)C(=O)N1 | inactive |
| OC(Cn1cncn1)(Cn1cncn1)c1ccc(F)cc1F | inactive |
| O=S(=O)(O)CCC(F)(F)C(F)(F)C(F)(F)C(F)(F)C(F)(F)C(F)(F)F | inactive |
| OC(CCl)CCl | inactive |
| OCc1ccccc1 | inactive |
| c1ccc(C(O[C@@H]2CCCN(CCc3ccc4c(c3)OCO4)C2)c2ccccc2)cc1 | inactive |
| O=C(Cl)C(F)(F)C(F)(F)C(F)(F)C(=O)Cl | inactive |
| CCCCCCCC/C=C\CCCCCCCC(=O)OC[C@@H](O)[C@H]1OC[C@H](O)[C@H]1O | inactive |
| CCCCCCCCN(C)C | inactive |
| COS(C)(=O)=O | inactive |
| CCCc1ccccc1 | inactive |
| COc1cc2c(c(OC)c1OC)-c1ccc(OC)c(=O)cc1[C@@H](NC(C)=O)CC2 | inactive |
| COCc1nnc(-c2ccc[n+]([O-])c2)n1-c1c(Cl)c(Cl)cc2[nH]c(=O)c(=O)[nH]c12 | inactive |
| CNC(C)=O | inactive |
| CCCCOC(=O)c1ccccc1 | inactive |
| OC[C@H]1O[C@@H]2O[C@H]3[C@H](O)[C@@H](O)[C@@H](O[C@H]4[C@H](O)[C@@H](O)[C@@H](O[C@H]5[C@H](O)[C@@H](O)[C@@H](O[C@H]6[C@H](O)[C@@H](O)[C@@H](O[C@H]7[C@H](O)[C@@H](O)[C@@H](O[C@H]1[C@H](O)[C@H]2O)O[C@@H]7CO)O[C@@H]6CO)O[C@@H]5CO)O[C@@H]4CO)O[C@@H]3CO | inactive |
